Measured values reported in the supplement of paper PMC12340641.
Over roughly 1,000 compounds, “relative growth recovery (pomalidomide 10 uM = 100%, DMSO = 0%)” has its median near -1.6; the highest 2% begin near 21. Shown is part of a subset that was picked to be rich in the highest values.

System: HEK293FT dCK*-IKZF1
Assay: relative growth recovery (pomalidomide 10 uM = 100%, DMSO = 0%); higher = more growth rescue (IKZF1 fusion degradation)
Settings: compound concentration: 5 uM; AraC concentration: 0.3 uM; overnight pretreatment + 4 days AraC
Method: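 Growth recovery screen of the molecular-glue-like (Specs) library. HEK293FT cells expressing a dCK*-IKZF1 fusion (primary) or dCK* alone (counter) were pretreated overnight with compound at 5 uM, then given 0.3 uM AraC for 4 days. Hoechst nuclei were counted by imaging. Primary: normalised to pomalidomide (100%) and DMSO (0%), mean of 2 replicates. Counter: normalised to no-AraC (100%) and AraC+DMSO (0%), single replicate.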

Compared with Cc1ccnc(NS(=O)(=O)c2ccc(NC(=O)c3ccc(Cl)cc3[N+](=O)[O-])cc2)n1, Cc1ccnc(NS(=O)(=O)c2ccc(NC(=O)c3ccc(C)c(C)c3)cc2)n1 is higher in relative growth recovery: -0.255% for the first, 1.75% for the second.

First: Cc1cc(C)nc(NS(=O)(=O)c2ccc(/N=C3/NC(=O)CS3)cc2)n1
Second: Cc1cc(C)nc(NS(=O)(=O)c2ccc(Nc3nc(-c4cccnc4)cs3)cc2)n1
The relative growth recovery of the first is higher: -0.9% for the first, -1.15% for the second.

Going from O=C(Nc1ccc(S(=O)(=O)Nc2ncccn2)cc1)c1cccc(Br)c1 to O=C(Nc1ccc(S(=O)(=O)Nc2ncccn2)cc1)c1ccc([N+](=O)[O-])cc1, the relative growth recovery rises from -4.75% to -0.33%.

Going from Cc1csc(Nc2cccc(C3CCN(C(=O)c4nccc5ccccc45)CC3)n2)n1 to Cc1cnc(Nc2cccc(C3CCN(C(=O)c4cccc5cccnc45)CC3)n2)s1, the relative growth recovery falls from -0.34% to -2%.

Going from Cc1ccnc(NS(=O)(=O)c2ccc(NC(=O)c3ccc4c(c3)OCO4)cc2)n1 to CCCOc1ccc(C(=O)Nc2ccc(S(=O)(=O)Nc3nc(C)cc(C)n3)cc2)cc1, the relative growth recovery falls from 0.925% to -2.85%.

Going from Cc1cc(NS(=O)(=O)c2ccc(NC(=O)COc3ccccc3Cl)cc2)nc(C)n1 to Cc1cc(NS(=O)(=O)c2ccc(NC(=O)c3ccccc3C)cc2)nc(C)n1, the relative growth recovery falls from 3.46% to -1.93%.

First: CC(=O)N1CCCCC1c1csc(Nc2ccccn2)n1 (centres undefined)
Second: Cc1csc(Nc2cccc(C3CCCN3C(=O)CO)n2)n1 (centres undefined)
The relative growth recovery of the first is lower: 1.36% for the first, 1.4% for the second.

Going from Cc1csc(Nc2cccc(C3CCCN3C(=O)Cc3ccc(F)cc3)n2)n1 (centres undefined) to Cc1nc(Nc2cccc(C3CCCN3C(=O)COc3ccc(F)cc3)n2)sc1C (centres undefined), the relative growth recovery rises from 3.22% to 14.4%.

Going from CN1CCN(CC(=O)N2CCC(c3cccc(Nc4ncc(-c5ccccc5)s4)n3)CC2)CC1 to Cc1cnc(Nc2cccc(C3CCN(C(=O)C4(N)CCCCC4)CC3)n2)s1, the relative growth recovery rises from -17.9% to -17.6%.

Compared with Cc1cnc(Nc2cccc(C3CN(C(=O)CN(CCC(C)C)c4ccccc4)CCO3)n2)s1 (centres undefined), Cc1cnc(Nc2cccc(C3CN(C(=O)CC4CCCCC4)CCO3)n2)s1 (centres undefined) is lower in relative growth recovery: -3.83% for the first, -11.7% for the second.

Going from O=C(CCn1ncc2c1CCCC2)N1CCOC(c2cccc(Nc3nccs3)n2)C1 (centres undefined) to Cc1cnc(Nc2cccc(C3CN(C(=O)C4CCCCC4)CCO3)n2)s1 (centres undefined), the relative growth recovery falls from 14.7% to -11.7%.

First: CCC(C)(C)C(=O)Nc1ccc(S(=O)(=O)Nc2ncccn2)cc1
Second: O=C(Nc1ccc(S(=O)(=O)Nc2ncccn2)cc1)C(F)(F)F
The relative growth recovery of the first is lower: -5.08% for the first, 12.6% for the second.

First: Cc1ccnc(NS(=O)(=O)c2ccc(NS(=O)(=O)c3ccc(F)cc3)cc2)n1
Second: Cc1ccc(S(=O)(=O)Nc2ccc(S(=O)(=O)Nc3ncccn3)cc2)cc1
The relative growth recovery of the first is higher: -0.59% for the first, -3.26% for the second.

First: COc1cc(NS(=O)(=O)c2ccc(NC(=O)COc3ccc(C)cc3)cc2)nc(OC)n1
Second: Cc1cc(C)nc(NS(=O)(=O)c2ccc(NC(=O)COc3ccc(Cl)cc3)cc2)n1
The relative growth recovery of the first is lower: 1.75% for the first, 3.77% for the second.

Going from O=C(CN1CCC(c2cccc(Nc3nccs3)n2)CC1)Nc1ccc(F)cc1 to CC(=O)NC1(CC(=O)N2CCC(c3cccc(Nc4ncc(C)s4)n3)CC2)CCCCC1, the relative growth recovery falls from 9.19% to -11.7%.

First: COc1ccc(Cl)c2c1[nH]c1nc(SCC(=O)Nc3ccc(F)cc3)nnc12
Second: COc1ccccc1OCC(=O)Nc1ccc(S(=O)(=O)Nc2ncccn2)cc1
The relative growth recovery of the first is lower: -2.51% for the first, 1.59% for the second.

Compared with Cc1cnc(Nc2cccc(C3(C(N)=O)CCN(C(=O)C4CCCCC4)CC3)n2)s1, Cc1cnc(Nc2cccc(C3CN(C(=O)C4CCOC4)CCO3)n2)s1 (centres undefined) is higher in relative growth recovery: -18.2% for the first, -8.06% for the second.

Going from Cc1cnc(Nc2cccc(C3CCN(C(=O)C45CC6CC(CC(C6)C4)C5)CC3)n2)s1 to Cc1csc(Nc2cccc(C3CCCN3C(=O)CC3CC(C)(C)NC(C)(C)C3)n2)n1 (centres undefined), the relative growth recovery falls from 1.16% to -0.835%.

Going from Cc1cc(Cl)ccc1OC(C)C(=O)Nc1ccc(S(=O)(=O)Nc2ccccn2)cc1 (centres undefined) to Cc1cc(Cl)ccc1OCC(=O)Nc1ccc(S(=O)(=O)Nc2ncccn2)cc1, the relative growth recovery falls from 0.47% to -2.19%.

Compared with Cc1cc(NS(=O)(=O)c2ccc(NC(=O)CCCOc3ccc(Cl)cc3)cc2)nc(C)n1, COc1ccc(OCCCC(=O)Nc2ccc(S(=O)(=O)Nc3ncccn3)cc2)cc1 is lower in relative growth recovery: -1.54% for the first, -3.56% for the second.

Compared with Cc1ccc(Nc2nc(C3CCCN(CC(N)=O)C3)cs2)nc1 (centres undefined), CN(CCN1CCC(C(=O)O)CC1)c1cccc2c1C(=O)N(C1CCC(=O)NC1=O)C2=O (centres undefined) is higher in relative growth recovery: -5.75% for the first, 5.47% for the second.

First: Cc1cc(C)nc(NS(=O)(=O)c2ccc(NC(=S)NC(=O)c3ccc(F)c(F)c3)cc2)n1
Second: Cc1cc(C)nc(NS(=O)(=O)c2ccc(NC(=O)c3ccc(S(=O)(=O)N(C)C)cc3)cc2)n1
The relative growth recovery of the first is higher: -2.13% for the first, -5.78% for the second.

First: O=C1CCC(N2C(=O)c3ccc(N4CCC(C(=O)O)CC4)cc3C2=O)C(=O)N1 (centres undefined)
Second: CC(=O)Nc1cccc(Oc2ccc3c(c2)C(=O)N(c2ccc(OC(C)=O)cc2)C3=O)c1
The relative growth recovery of the first is higher: 1.72% for the first, -2.76% for the second.

Compared with Cc1ccc(Oc2ccc(N3C(=O)c4ccc(Oc5ccc(N)cc5)cc4C3=O)cc2)cc1C, CCNc1nc(NCC)nc(NS(=O)(=O)c2ccc(N)cc2)n1 is higher in relative growth recovery: -8.53% for the first, 3.4% for the second.

CC(=O)Nc1ccc(S(=O)(=O)N(C#N)c2nc(C)cc(C)n2)cc1 gave a relative growth recovery of 4.26%.
